HP1b binding inh = inhibitors of HP1-beta chromodomain binding to methylated histone tails; P83916; Potency, µM (highest dose often 114 µM), without a hit: at the top dose activity change, negative = inhibition, hits mostly inhibitors; AID 540317; AlphaScreen HP1-beta / biotin-H3K9me3 peptide binding; 0.56% of 390,000 active; further: potency means the concentration at half of the fitted maximal effect; nearly all actives have a fitted effect of over 70% in size
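Compound inhibition of the preformed complex between 50 nM HP1-beta and 50 nM biotinylated H3K9me3 peptide was read by AlphaScreen. Buffer was PBS pH 7.4 with 0.01% Tween-20. Incubations ran 30 min at room temperature, with 10 ug/mL donor/acceptor beads.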
JMJD2A Tudor = inhibitors of human JMJD2A Tudor domain | AlphaScreen JMJD2A-Tudor / H3K4me3 peptide binding | 4.4% of 390,000 active | Potency, µM (series often up to 114 µM), for inactives: at the highest dose activity change, negative = inhibition, most hits filed as inhibitors | O75164; further: potency means the concentration at half of the fitted maximal effect; on the % scale 0 is the no-effect control and ±100 the full control effect; nearly all actives have a fitted effect of over 50% in size
KDM4E inh = blocks human JMJD2E demethylase activity | B2RXH2 | JMJD2E catalytic domain, FDH-coupled NADH fluorescence (FDH is formaldehyde dehydrogenase) | Potency, µM (top dose mostly 57.1 µM), inactives show at the highest dose activity change, negative = inhibition, usual class: inhibitors | 1.6% of 230,000 active | AID 2147; active means well fitted inhibition curve with a large enough effect, not every such curve was filed as active; inconclusive means small, poorly fitted or top-dose-only effect, or another doubt; inactive means no such curve, though single readings can be large or run the other way;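 further: potency means the concentration at half of the fitted maximal effect; 0% = wells with enzyme and -100% = buffer wells without enzyme; nearly all actives have a fitted effect of over 50% in size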
BAZ2B block = blocks human BAZ2B. Q9UIF8. AlphaScreen BAZ2B-H3K14Ac peptide displacement. Potency, µM (titrated, usually from 114 µM), for inactives: top-dose activity change, negative = inhibition, most hits filed as inhibitors. 4.4% of 360,000 active. AID 504333; further: potency means the concentration at half of the fitted maximal effect; on the % scale 0 is the no-effect control and ±100 the full control effect; nearly all actives have a fitted effect of over 60% in size
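BAZ2B (50 nM) with biotin-H3(5-23)K14Ac peptide (50 nM) in PBS pH 7.4, 0.01% Tween-20, preformed 30 min, then compound 30 min at room temperature; top concentration 110uM. AlphaScreen streptavidin donor/nickel chelate acceptor beads (10 ug/mL final), 20 min dark, signal read.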
PI5P4Ka inh = blocks human PI5P4K alpha kinase activity | max response, % | P48426 | 1.2% of 330,000 active | PI5P4Kalpha enzyme, ADP-Glo luminescence, 60 min; hits give low values; active means max response of -50% or lower; inconclusive means between -30% and -50%; inactive means -30% or higher; further: value at the top dose of about 77 µM; on the % scale 0 is the no-effect control and ±100 the full control effect
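ADP-Glo luminescence end-point after a 60 min room-temperature kinase reaction. PI5P4Kalpha and substrate in HEPES pH 7.4 buffer with EGTA, 0.1% CHAPS and 5% DMSO; ATP at 5 microM final.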
L3MBTL1 inh = blocks human L3MBTL1; AID 485360; Q9Y468; 0.66% of 230,000 active; AlphaScreen L3MBTL1–H3K9me1 peptide binding; Potency, µM (doses to about 57.1 µM), without a hit: at the top dose activity, negative = inhibition, most hits filed as inhibitors; further: potency means the concentration at half of the fitted maximal effect; on the % scale 0 is the no-effect control and ±100 the full control effect; nearly all actives have a fitted effect of over 60% in size
Target sequence (Q9Y468 whole entry, looked up): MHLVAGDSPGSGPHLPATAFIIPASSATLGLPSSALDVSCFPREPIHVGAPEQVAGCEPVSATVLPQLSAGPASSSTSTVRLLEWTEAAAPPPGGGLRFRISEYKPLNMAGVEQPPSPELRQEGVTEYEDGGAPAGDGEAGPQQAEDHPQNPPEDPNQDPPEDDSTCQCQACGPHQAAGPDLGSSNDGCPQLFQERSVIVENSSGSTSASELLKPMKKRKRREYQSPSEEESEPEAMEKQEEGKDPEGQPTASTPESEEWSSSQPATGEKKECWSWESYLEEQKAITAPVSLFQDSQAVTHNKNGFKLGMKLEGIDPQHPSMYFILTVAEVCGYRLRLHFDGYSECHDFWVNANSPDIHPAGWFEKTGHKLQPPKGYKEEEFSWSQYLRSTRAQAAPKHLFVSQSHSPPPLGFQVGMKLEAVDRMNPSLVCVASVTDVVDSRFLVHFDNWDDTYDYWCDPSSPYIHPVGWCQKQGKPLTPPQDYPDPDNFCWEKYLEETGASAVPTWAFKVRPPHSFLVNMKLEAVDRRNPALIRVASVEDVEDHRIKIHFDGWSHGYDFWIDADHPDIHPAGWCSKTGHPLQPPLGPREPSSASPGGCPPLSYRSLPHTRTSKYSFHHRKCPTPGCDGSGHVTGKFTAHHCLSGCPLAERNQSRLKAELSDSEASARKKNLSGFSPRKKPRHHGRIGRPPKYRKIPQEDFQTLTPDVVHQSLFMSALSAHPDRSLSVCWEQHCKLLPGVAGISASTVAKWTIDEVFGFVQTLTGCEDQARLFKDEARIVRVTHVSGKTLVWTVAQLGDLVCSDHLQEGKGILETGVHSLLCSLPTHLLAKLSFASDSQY
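Displacement of a biotinylated histone H3(1-15) peptide monomethylated at Lys9 (75 nM) from L3MBTL1 (50 nM) was measured by AlphaScreen after a 30 min room-temperature compound incubation; cefsulodin titration served as intraplate control.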
Numbers without * were called inactive; ? = inconclusive; · = no result given; ! = not confirmed by another sample; [ ] = remark or other dose. Only some compounds are listed: those with a hit (about 5.7% of all), similar ones and a draw of the others. Unless noted, the call rests on the fitted dose curve; in most records, active means well fitted inhibition curve with a large enough effect; inconclusive means small, poorly fitted or top-dose-only effect; inactive means no such curve, though single readings can be large or run the other way.

SMILES	HP1b binding inh	JMJD2A Tudor	KDM4E inh	BAZ2B block	PI5P4Ka inh	L3MBTL1 inh
CCN1C(=O)[C@H]2[C@@H](c3ccc(-c4ccc(C(C)=O)cc4)cc3)N[C@@](Cc3ccccc3)(C(=O)OC)[C@H]2C1=O	30%	-18%	·	-22%	-2	-12%
O=C(c1ccccc1F)N1CCN(Cc2ccc3c(c2)OCO3)CC1	40µM*	0.89µM*	·	45µM*	-8	-2%[2.29 µM]
CCCN1C(=O)/C(=C/c2nc3ccccc3c(=O)[nH]2)c2ccccc21	?	?	?	?	-12	-18%
Cc1ccc(N2CC(C(=O)Nc3ccc(S(=O)(=O)Nc4nccc(C)n4)cc3)CC2=O)cc1 (configuration not stated)	27%	-10%	0%	-18%	0	4%
Cc1ccc(N2C(=O)c3ccccc3C2C(=O)c2cc(C)ccc2O)cc1 (configuration not stated)	?	?	?	-12%	4	-11%
CC1CN(C2CCN(C(=O)c3ccccc3Cl)CC2)CC(C)O1 (configuration not stated)	?	35µM*	?	?	6	-10%
CCCn1c(N2CCN(C(=O)Nc3ccc(Cl)cc3)CC2)nc2ccccc21	21%	100µM*	-1%	7%	6	2%
Cc1ccc(N2C(=O)c3ccccc3C2C(=O)c2ccc(O)cc2O)cc1 (configuration not stated)	-8%	79µM*	20µM*	28µM*	-66*	4.5µM*
CCOc1ccc(NC(=O)Cn2nnc(-c3ccccc3NC(=O)c3cccs3)n2)cc1	-5%	56µM*	2%	-28%	10	·
CC1CCc2c(sc(NC(=O)c3cc(-c4ccc(Br)cc4)on3)c2C(N)=O)C1 (configuration not stated)	18%	-16%	·	4%	·	·
COc1cccc(C(=O)NCC(=O)N/N=C/c2c(C)[nH]c3ccccc23)c1	-4%	?	·	-19%	-2	·
CN1CCc2c(cc(O)c(O)c2Cl)C(c2cccc(Cl)c2)C1 (configuration not stated)	·	·	14µM*	·	·	·
CN(C)S(=O)(=O)c1ccc(Cl)c(NC(=O)CNC2(C)CCS(=O)(=O)C2)c1 (configuration not stated)	13%[57 µM]	-4%	·	·	-1	-3%
CC(=O)NCCc1nc2ccccc2[nH]1	46%	1%	0%	-3%	3	-2%
COc1ccc2c3c1OC1C[C@@H](O)C=C[C@@]31CCN(C)C2 (some centres not stated)	·	·	3%	·	·	·
Cc1ccc(NC(=O)c2cc3c(=O)n(Cc4cccnc4)ccc3nc2C)cc1F	36%	-12%	·	-3%	·	·
COc1ccc(C2C3C=CCCC3(C)C(=O)N2Cc2ccccc2)cc1Cl (configuration not stated)	19%	-16%	·	·	·	·
CCOC(=O)c1c2c([nH]c(=S)c1C#N)CCCC2	-15%	8.9µM*	-8%	?	?	-10%
CCCCNC(=O)CN1C(=O)c2cccnc2Sc2ccccc21	60%	-4%	·	3%	·	·
C=CC[n+]1c(-c2ccc(Cl)cc2Cl)csc1Nc1c(C)n(C)n(-c2ccccc2)c1=O	?	?	3%	40µM*	8	-4%
CC1=C(C(=O)Nc2ccccc2)C2(CCCCC2)C(C#N)=C(S)N1	2%	-34%	-3%	-32%	-58*	·
COc1ccc(OC)c(CN2CCCC(CO)C2)c1 (configuration not stated)	18%	1%	5%	3%	·	·
Cc1cc2cc(CNC(=O)c3ccc(Br)o3)ccc2n1C	-24%	56µM*	-23%	35µM*	?	·
COc1ccc(/C=C/c2c([N+](=O)[O-])c(=O)n(C)c(=O)n2C)cc1OC	46%	-11%	-16%	-3%	·	3%
COc1ccc(N2CCN(c3nc(Nc4ccc(C)c(F)c4)nc(N4CCCC4)n3)CC2)cc1	?	?	-22%	7.9µM*	1	-10%
SMILES	HP1b binding inh	JMJD2A Tudor	KDM4E inh	BAZ2B block	PI5P4Ka inh	L3MBTL1 inh
Cc1nccc(-c2cccc(N/N=C(\C#N)C(=O)c3ccccc3)c2)n1	-5%	?	-7%	-28%	-20	-17%
COc1ccc(CN2CCN(Cc3ccccc3F)CC2)cc1OC	?	5.6µM*	·	35µM*	10	-5%
O=C(Cc1ccccc1)NNc1ccc2ccccc2c1	19%	-16%	25µM*	-29%	-3	-9%
Cc1ccc(C)c(NC(=O)C2CCCN(c3nc4ccccc4s3)C2)c1 (configuration not stated)	20%	-15%	·	-3%	·	·
O=[N+]([O-])c1ccc(O)c(-c2nn[nH]n2)c1	?	3.2µM*	0.4µM*	2.8µM*	-54*	·
COc1ccc(-c2nc(Cn3c(SCc4ccc(C)cc4)nc4cccnc43)c(C)o2)cc1OC	-3%	?	·	?	·	·
CCN1C(=O)/C(=C\c2ccncc2)SC1=Nc1ccc(C)c(C)c1	?	50µM*	4%	32µM*	10	-23%
Nn1c(-c2cccc(Br)c2)n[nH]c1=S	-10%	35µM*	?	?	?	-3%
COc1cccc(/C=N/Nc2ccnc(=O)[nH]2)c1O	47%	?	·	50µM*	-20	·
O=C(Nc1ccc(F)cc1)c1nc[nH]c1C(=O)Nc1ccccc1[N+](=O)[O-]	36%	-21%	7%	-38%	1	-15%
O=C1NC(=S)SC1=Cc1cccs1	?	-32%	·	·	-67*	·
O=S1(=O)C2CC3OC2(CC3c2ccc(F)cc2)CN1Cc1ccc(Cl)cc1 (configuration not stated)	16%	8%	·	·	·	·
Cc1cccc(Cn2c(COc3ccc(Cl)cc3)nc3ccccc32)c1	21%	8%	·	3%	·	·
O=C(CN1CCC(C(=O)c2ccc(F)cc2)CC1)Nc1ccccc1Cl	91%	4%	·	-1%	7	·
N#Cc1c(Cl)nsc1NC(=O)c1ccccc1	26%	-9%	-3%	-1%	-54*	34%
O=S(=O)(c1ccccc1)n1nc(-c2ccco2)nc1NCc1ccccc1	0%	-12%	·	-25%	·	·
O=c1c2ccccc2nc2c3ccccc3c(NCc3ccccn3)nn12	43%	?	?	50µM*	3	3%
CCOc1cc(/C=C(\C#N)C(=O)Nc2ccccc2C(=O)O)ccc1OC(=O)c1ccc(C)cc1	14%	50µM*	·	2%	-4	5%

Screening results deposited in PubChem BioAssay by National Center for Advancing Translational Sciences (NCATS).
